Data from the supplement of paper PMC4022240.
± gives the standard deviation.

What was measured:
Test in all cases: peptide microarray binding signal (635 nm), min-max normalized on array (fraction of array maximum); higher = stronger binding
Conditions in all cases: peptide region: Unmod H4 variant
[1] = molecular target: T1, HaloTag-ATRX ADD domain (163-292)
T1 chain: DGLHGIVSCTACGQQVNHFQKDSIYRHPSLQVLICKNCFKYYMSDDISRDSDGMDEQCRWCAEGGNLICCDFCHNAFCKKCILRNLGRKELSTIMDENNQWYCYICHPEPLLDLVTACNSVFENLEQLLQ
In short: (§1)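 Triplicate spots of histone 13-mer peptide–cellulose conjugates with a Cy3 tracer were printed on nitrocellulose and probed for 1 h at 4°C with biotin-labelled HaloTag reader fusions (10 nM to 1 μM) plus streptavidin-Alexa Fluor 647 or rabbit histone antibodies (1:10,000 to 1:2,000) plus anti-rabbit Alexa 647. An Axon GenePix 4000B read the 635 nm channel. Binding signal is the spot-triplicate mean intensity after min-max scaling within each library.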

[2] = molecular target: HaloTag-ING2 PHD (mouse Ing2 200-280)
In short: as §1

[3] = molecular target: anti-H3K4me3 antibody ab8580
In short: as §1

[4] = molecular target: anti-H3K9me3 antibody ab8898
In short: as §1

[5] = binder concentration: 1:2,000 dilution
[6] = binder concentration: 1:10,000 dilution

FLENVIRDAVTYT [Unmod H4 variant F L E N V I R D A V T Y T]
peptide microarray binding signal ([1]; binder concentration: 50 nM): 0.0144 ± 0.0008
peptide microarray binding signal ([1]; binder concentration: 500 nM): 0.0404 ± 0.01
peptide microarray binding signal ([2]; binder concentration: 10 nM): 0.00901 ± 0.0012
peptide microarray binding signal ([2]; binder concentration: 100 nM): 0.0294 ± 0.011
peptide microarray binding signal [3, 5]: 0.00381 ± 0.00074
peptide microarray binding signal [3, 6]: 0.00519 ± 0.00068
peptide microarray binding signal [4, 5]: 0.00331 ± 0.00056
peptide microarray binding signal [4, 6]: 0.0034 ± 0.00025

YEETRGVLKVFLE [Unmod H4 variant Y E E T R G V L K V F L E]
peptide microarray binding signal ([1]; binder concentration: 50 nM): 0.00188 ± 2.3e-05
peptide microarray binding signal ([1]; binder concentration: 500 nM): 0.00157
peptide microarray binding signal ([2]; binder concentration: 10 nM): 0.00197 ± 3e-05
peptide microarray binding signal ([2]; binder concentration: 100 nM): 0.001913 ± 1.9e-05
peptide microarray binding signal [3, 5]: 0.00123 ± 0.00021
peptide microarray binding signal [3, 6]: 0.000742
peptide microarray binding signal [4, 5]: 0.000287 ± 2.9e-06
peptide microarray binding signal [4, 6]: 0.000807 ± 2.5e-05

TYTEHAKRKTVTA [Unmod H4 variant T Y T E H A K R K T V T A]
peptide microarray binding signal ([1]; binder concentration: 50 nM): 0.0167 ± 0.0088
peptide microarray binding signal ([1]; binder concentration: 500 nM): 0.0332 ± 0.0014
peptide microarray binding signal ([2]; binder concentration: 10 nM): 0.00901 ± 0.00035
peptide microarray binding signal ([2]; binder concentration: 100 nM): 0.0293 ± 0.0034
peptide microarray binding signal [3, 5]: 0.00155 ± 0.00011
peptide microarray binding signal [3, 6]: 0.0024 ± 0.00014
peptide microarray binding signal [4, 5]: 0.00104 ± 3.8e-05
peptide microarray binding signal [4, 6]: 0.00202 ± 8.6e-05

GVLKVFLENVIRD [Unmod H4 variant G V L K V F L E N V I R D]
peptide microarray binding signal ([1]; binder concentration: 50 nM): 0.00223 ± 6.3e-05
peptide microarray binding signal ([1]; binder concentration: 500 nM): 0.00281 ± 0.00014
peptide microarray binding signal ([2]; binder concentration: 10 nM): 0.00388 ± 0.00015
peptide microarray binding signal ([2]; binder concentration: 100 nM): 0.00269 ± 6.7e-05
peptide microarray binding signal [3, 5]: 0.00174 ± 0.00026
peptide microarray binding signal [3, 6]: 0.00097 ± 2e-05
peptide microarray binding signal [4, 5]: 0.00125 ± 0.00016
peptide microarray binding signal [4, 6]: 0.00098

ISGLIYEETRGVL [Unmod H4 variant I S G L I Y E E T R G V L]
peptide microarray binding signal ([1]; binder concentration: 50 nM): 0.00266 ± 3.1e-05
peptide microarray binding signal ([1]; binder concentration: 500 nM): 0.00776 ± 0.0036
peptide microarray binding signal ([2]; binder concentration: 10 nM): 0.00233 ± 7.4e-05
peptide microarray binding signal ([2]; binder concentration: 100 nM): 0.00319 ± 0.00013
peptide microarray binding signal [3, 5]: 0.00109 ± 5.1e-05
peptide microarray binding signal [3, 6]: 0.00114 ± 1.2e-05
peptide microarray binding signal [4, 5]: 0.0004228 ± 4.1e-06
peptide microarray binding signal [4, 6]: 0.000807 ± 1.5e-05

IRDAVTYTEHAKR [Unmod H4 variant I R D A V T Y T E H A K R]
peptide microarray binding signal ([1]; binder concentration: 50 nM): 0.0385 ± 0.0035
peptide microarray binding signal ([1]; binder concentration: 500 nM): 0.0711 ± 0.01
peptide microarray binding signal ([2]; binder concentration: 10 nM): 0.0251 ± 0.0019
peptide microarray binding signal ([2]; binder concentration: 100 nM): 0.0444 ± 0.0047
peptide microarray binding signal [3, 5]: 0.00429 ± 0.00052
peptide microarray binding signal [3, 6]: 0.00913 ± 0.0018
peptide microarray binding signal [4, 5]: 0.00497 ± 9e-05
peptide microarray binding signal [4, 6]: 0.00577 ± 8e-05

AKRKTVTAMDVVY [Unmod H4 variant A K R K T V T A M D V V Y]
peptide microarray binding signal ([1]; binder concentration: 50 nM): 0.00693 ± 0.00037
peptide microarray binding signal ([1]; binder concentration: 500 nM): 0.0206 ± 0.0015
peptide microarray binding signal ([2]; binder concentration: 10 nM): 0.00609 ± 0.00018
peptide microarray binding signal ([2]; binder concentration: 100 nM): 0.0129 ± 0.0003
peptide microarray binding signal [3, 5]: 0.00104 ± 3.5e-05
peptide microarray binding signal [3, 6]: 0.001484 ± 1.4e-05
peptide microarray binding signal [4, 5]: 0.000604 ± 2e-05
peptide microarray binding signal [4, 6]: 0.00104 ± 1.1e-05
